# Screening results from PubChem BioAssay.
# This excerpt belongs to a sample that is enriched for hits.
# Shiga inhibitor: blocks Shiga toxin action in Vero cells. Vero cells, Shiga toxin protein synthesis inhibition reporter. inhibition, % at 38.7 µM. 9.2% of 290,000 active; in the data active = inhibition mostly above about 28%, no sharp cut-off; inactive = mostly below about 43%
# LmPK inhibitor: blocks Leishmania mexicana pyruvate kinase activity | purified LmPK, Kinase-Glo ATP luminescence, 1 h | AID 1721 | Potency, µM (titrated, usually from 57.5 µM), hits mostly inhibitors | 0.37% of 290,000 active
# Target sequence (Q27686 whole entry, looked up): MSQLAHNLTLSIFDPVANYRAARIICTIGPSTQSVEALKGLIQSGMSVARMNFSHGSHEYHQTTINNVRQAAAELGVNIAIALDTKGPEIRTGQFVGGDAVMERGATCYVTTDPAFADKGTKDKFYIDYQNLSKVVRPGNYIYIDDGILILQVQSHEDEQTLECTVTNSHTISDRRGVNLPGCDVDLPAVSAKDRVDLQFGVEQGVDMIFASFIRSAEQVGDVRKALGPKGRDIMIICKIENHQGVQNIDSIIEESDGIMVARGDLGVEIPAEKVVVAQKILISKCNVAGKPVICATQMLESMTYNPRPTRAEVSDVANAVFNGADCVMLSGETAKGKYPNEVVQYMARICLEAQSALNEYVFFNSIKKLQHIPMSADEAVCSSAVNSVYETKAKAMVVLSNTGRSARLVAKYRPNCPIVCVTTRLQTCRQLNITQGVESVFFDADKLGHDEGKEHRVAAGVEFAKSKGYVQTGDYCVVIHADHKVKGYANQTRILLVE
#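 Purified LmPK (0.1 nM) with 0.5 mM PEP and 0.1 mM ADP in imidazole buffer pH 7.2 with MgCl2/KCl, 1 h at room temperature. ATP formed was read by luciferase luminescence and normalized to no-enzyme and uninhibited controls.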
# Cycloheximide cs: affects cycloheximide protein synthesis inhibition readout, counter-screen | 12% of 300,000 active | cell reporter, cycloheximide protein synthesis inhibition counterscreen | max response, %; in the data active = max response mostly above about 13%, no sharp cut-off; inactive = mostly below about 14%; note: read at 38.3 µM for the half of the compounds with a filed dose
# TbPYK inhibitor: blocks Trypanosoma brucei pyruvate kinase; TbPYK enzyme, Kinase-Glo Plus ATP luminescence, 45 min; Potency, µM (top dose mostly 76.8 µM), most hits filed as inhibitors; 0.12% of 410,000 active; AID 624173; note: nearly all actives have a fitted effect of over 50% in size
#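 Assay buffer: 50 mM TEA pH 7.2, 100 mM KCl, 10 mM MgCl2, 0.05% BSA, 0.01% Tween-20. Pyruvate kinase from T. brucei plus substrate met compound, then ADP (130 uM final). Luminescence was read post 45 min RT.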
# Giardia FBPA inh: inhibitors of Giardia lamblia fructose-1,6-bisphosphate aldolase. purified Giardia FBPA. Potency, µM (titrated, usually from 59.6 µM), most hits filed as inhibitors. 0.71% of 290,000 active. AID 2451; note: nearly all actives have a fitted effect of over 55% in size
#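 40 nM FBPA preincubated 10 min at RT with compound (up to 57.5 uM final), then substrate plus GAPDH/TPI/NAD/arsenate coupling and diaphorase/resazurin added. Fluorescence read after 20 min at RT, 525/598 nm.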
# Sm TGR inh: S. mansoni TGR enzyme inhibition; 3% of 360,000 active; purified TGR, DTNB reduction, TNB absorbance 405 nm; Potency, µM (highest dose often 114 µM), usual class: inhibitors; Q962Y6; note: nearly all actives have a fitted effect of over 60% in size
#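 First, TGR (20 nM dispensed) and NADPH were mixed with compound. Second, a 15 min room-temperature incubation followed. Third, further NADPH and then DTNB were added to start the reaction. Finally, TNB absorbance was monitored kinetically.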
# Hits are given with their value; - = inactive; ? = inconclusive; . = no result shown; + = active, no number; [ ] = remark or other dose. Unless noted, calls come from the whole dose curve; as a rule, active = well fitted curve in the direction sought with a large enough effect; inconclusive = small, poorly fitted or top-dose-only effect, or another doubt; inactive = no such curve, though single readings can be large; an effect the other way counts as inactive or inconclusive.
SMILES,Shiga inhibitor,LmPK inhibitor,Cycloheximide cs,TbPYK inhibitor,Giardia FBPA inh,Sm TGR inh
CCN(CC)CC(=O)Nc1nc(-c2ccc(Cl)cc2)cs1,-,-,-,-,-,-
O=C(CS(=O)(=O)Cc1ccccc1)Nc1ccc(Br)cc1F,.,.,.,-,.,.
Cc1ccc(NC(=O)[C@@H](c2ccccc2)N2Cc3ccccc3C2=O)cc1,.,.,.,-,.,-
Cc1ccc(NC(=O)C(Cc2c[nH]c3ccccc23)NC(=O)OC(C)(C)C)c(C)c1 (centres undefined),.,.,.,-,.,-
CN=c1scc(-c2ccccc2F)n1/N=C/c1ccc(O)c(O)c1O,-,?,-,?,7.9µM,18µM
O=C(Nc1ccc(-c2nc3ccccc3[nH]2)cc1)C1CCCN(Cc2ccn[nH]2)C1 (centres undefined),.,.,.,-,.,.
COc1ccccc1Nc1nc(-c2sc(NC(=O)c3ccccc3)nc2C)cs1,-,-,-,-,-,-
Cc1ccc(NC(=O)Cc2cccs2)cc1Cl,49.7,-,38.4,-,-,-
CN(Cc1ccccc1)C(=S)NC(=O)C1CCCCC1,-,-,28,-,-,-
CCOC(=O)Cc1c(C)nc2c(-c3ccccc3)cnn2c1C,-,-,36,-,-,-
COc1cccc(/C=N/NC(=O)CNC(=O)c2cccs2)c1O,46,-,31,-,-,-
CCOc1ccc(OCCSc2nc(C)cc(=O)[nH]2)cc1,124.2,-,29.8,?,-,-
COc1ccc(C(=O)NC(=S)N2CCC(C)CC2)cc1Br,29,-,18,-,.,-
CCOC(=O)c1c(C)c(C(=O)Nc2ccc3c(c2)OCCO3)c(C)n1CC,-,-,-,-,-,-
CCCC[C@@H](CC)COC(=O)C[C@H](C(=O)OC[C@H](CC)CCCC)S(=O)(=O)O,.,.,.,-,.,.
Cc1cccc(-n2c(SCc3cc(=O)n4ccsc4n3)nc3ccccc32)c1,-,-,20,?,?,-
Cc1ccccc1NC(=O)Nc1ccc(C(F)(F)F)cc1,56,-,23,-,-,-
CCC(C)[C@H](NC(=O)N1CC(=O)Nc2ccccc21)C(=O)N[C@H](C(=O)O)c1ccccc1 (some centres undefined),-,-,-,-,.,-
CCOc1ccc(CCNCc2c(C(=O)O)c(C)n(Cc3ccccc3F)c2C)cc1,.,.,.,-,.,-
COc1cccc(OCCNC(=O)c2cccc(OC)c2)c1,-,-,-,-,-,-
CCOC(=O)CC(=O)Nc1nc2ccccc2s1,-,-,-,-,-,-
CCOC(=O)C1=C(CN2CCN(c3cc(C)ccc3C)CC2)NC(=O)NC1c1ccc(Cl)cc1 (centres undefined),.,.,.,-,.,?
COc1ccccc1N1CCN(c2c(CN3CCCC3)c(=O)oc3ccccc23)CC1,.,.,.,-,.,-
Cc1cnc(CNc2ncncc2-c2c(C)noc2C)cn1,.,.,.,.,-,.
Cc1cccc(C(=O)NC(=S)Nc2c(C)n(C)n(-c3ccccc3)c2=O)c1,.,.,.,-,.,.
SMILES,Shiga inhibitor,LmPK inhibitor,Cycloheximide cs,TbPYK inhibitor,Giardia FBPA inh,Sm TGR inh
COc1ccc2oc(C(=O)N3CCN(c4ncccn4)CC3)c(C)c2c1,-,-,-,-,-,-
O=C(Nc1ccc2nc(N3CCOCC3)sc2c1)c1ccccc1,.,.,.,-,.,-
Cc1cc(NCCN2CCOCC2)n2nc(C)c(-c3ccc(Cl)cc3)c2n1,-,-,-,-,-,-
Fc1cccc(Cl)c1Cn1ncc2ccccc21,31.1,-,28.1,-,-,-
COC(=O)NC(c1ccccc1)C(C#N)C(=O)OC (centres undefined),.,.,.,.,-[12.9 µM],.
COc1ccccc1NC(=O)Nc1ccc(CC#N)cc1,43,-,25,-,-,-
CCSc1nnc(NC(=O)CSc2nncc(=O)n2N)s1,-,-,-,-,-,-
Cc1ccc(NC(=O)CSc2nc(N)c3cc4c(nc3n2)CCCC4)cc1,+,-,32.9,-,-,-
O=C(NCc1ccccc1)Oc1cccc(Cl)c1,-,-,9.6,-,-,-
CCN(CC)CCCNC(=S)Nc1ccc(Br)cc1,102,-,44,-,-,-
COc1ccc(-n2nc([N+](=O)[O-])c(=NCCc3ccc(Cl)cc3)n2O)cc1,-,-,-,-,-,-
CCN(CC)c1ccc(/C=N/N2CCN(c3ccccc3OC)CC2)cc1,-,-,-,-,-,-
COc1ccc(CCNC(=O)CCn2c(=O)c3ccccc3n(CC(=O)Nc3cccc(C)c3)c2=O)cc1OC,.,.,.,-,.,-
C[N+]1(C)CCC[C@H]1C(=O)[O-],-,.,-,.,-,.
COc1ccc(/C=C2\SC(=Nc3ccccc3)NC2=O)cc1,-,-,-,.,-,-
Cc1nc(Nc2ccccc2)sc1C(=O)c1ccccc1,58,-,47,-,-,-
Cc1ccc(Nc2nc(CSc3nnc(-c4cccnc4)n3-c3ccccc3C)cs2)cc1,-,-,24,-,-,-
O=C(O)c1cccc(NC2=C(N3CCOCC3)C(=O)c3ccccc3C2=O)c1,-,-,-,-,?,44.7µM
CC(=O)Nc1ccc(C2C(=O)c3ccccc3C2=O)cc1,68,-,24,-,-,-
CCOc1ccc(C2=NNC(c3cccs3)=Nc3ccc(OC)cc32)cc1OCC,52.2,-,26.6,-,-,-
Cc1[nH]n(-c2ccccc2)c(=O)c1/C=N/NC(=O)COc1ccccc1[N+](=O)[O-],-,-,-,-,?,-
COc1ccc(-c2nc3ccccc3o2)cc1OC,36,-,36,-,-,-
COC(=O)COc1ccc(-c2nccc(-c3ccccn3)n2)cc1,-,-,-,-,-,-
COCCCNC(=O)c1ccc(-c2csc(C)n2)cc1,90,-,38,-,-,-
CCOc1ccccc1C(=O)N(Cc1ccccc1F)C1CCS(=O)(=O)C1 (centres undefined),.,.,.,-,.,-
SMILES,Shiga inhibitor,LmPK inhibitor,Cycloheximide cs,TbPYK inhibitor,Giardia FBPA inh,Sm TGR inh
Cc1noc(C)c1C(=O)N1CCC2(CCCN(Cc3ccc(C#N)cc3)C2)CC1,.,.,.,-,-,.
Cc1nc(SCC(=O)NCc2ccco2)c2c3c(sc2n1)CCCC3,43.0,-,23.6,-,-,-[11.4 µM]
Nc1[nH]nc2c1NN(c1ccc(Cl)cc1Cl)N2,83,-,48,-,-,-
CC(=O)c1c(C(C)=O)c(C)n(-c2ccc3ncccc3c2)c1C,-,-,-,-,-,-
C=CCn1c(C)cc(C(=O)COC(=O)c2n[nH]c(=O)c3ccccc23)c1C,.,.,.,-,.,.
CCCc1nn2c(C)c(-c3ccccc3)nc2s1,.,.,.,-,.,-
